Measurements from PubChem BioAssay (Tox21).
Inconclusive results are not listed. Calls of active or inactive are those of the source. Calls follow the shape of the dose curve; as a rule, active = well fitted curve in the direction sought with a large enough effect in the repeat runs; inconclusive = weak or mixed curves; inactive = no such curve, though single readings can be large; an effect the other way counts as inactive or inconclusive.

Columns and labels:
[1] = qHTS RealTime-Glo MT Cell Viability Assay in HepG2 cells - 8 hour (AID 1224873); also: nearly all actives have a fitted effect of over 55% in size
Summary of the method: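 HepG2 cells mixed with RealTime-Glo MT reagents (NanoLuc plus cell-permeant prosubstrate) were seeded at 600 cells/well, incubated 5 h at 37 C/5% CO2, then pinned with compounds in DMSO; nonlytic luminescence tracked viability during 40 h treatment.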

[2] = qHTS RealTime-Glo MT Cell Viability Assay in HEK293 cells - 40 hour (AID 1224874); conditions: RealTime-Glo luminescence; max response: hits give low values; also: nearly all actives have a fitted effect of over 50% in size
Summary of the method: (§1)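 Real-time viability in HEK293: signal arises when living cells convert a prosubstrate for NanoLuc in the medium, so luminescence tracks viable cell number. Compound (23 nL, DMSO) added 5 h post-seeding; kinetic reads at 0–40 h, 37 C.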

[3] = A CellTox Green Cytotoxicity Assay to monitor cytotoxicity in HEK293 cells - 24 hour (AID 1224875); also: series mostly up to about 77 µM; nearly all actives have a fitted effect of over 45% in size
Summary of the method: (§2)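 Cells (HEK293, 600/well) and dye reagent are dispensed together. After 5 h at 37 C, 23 nL compound is pinned in. Plates stay at 37 C for 40 h with fluorescence read at 0h, 8h, 16h, 24h, 32h and 40h.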

[4] = A CellTox Green Cytotoxicity Assay to monitor cytotoxicity in HepG2 cells - 16 hour (AID 1224876); also: nearly all actives have a fitted effect of over 45% in size
Summary of the method: (§3)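 Cells and non-lytic dye reagent are dispensed together (600 HepG2 cells/well) and incubated 5 h before DMSO compound transfer. Kinetic fluorescence is then recorded in the same wells during 40 h at 37 C.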

[5] = qHTS RealTime-Glo MT Cell Viability Assay in HepG2 cells - 32 hour (AID 1224877); also: nearly all actives have a fitted effect of over 55% in size
Summary of the method: (§4)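 Cells + NanoLuc/prosubstrate dispensed (600 cells/well) → 5 h at 37 C/5% CO2 → compounds in DMSO transferred → 40 h incubation at 37 C, luminescence read at 0, 8, 16, 24, 32, 40 h.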

[6] = A CellTox Green Cytotoxicity Assay to monitor cytotoxicity in HepG2 cells - 24 hour (AID 1224878); also: nearly all actives have a fitted effect of over 45% in size
Summary of the method: as §3

[7] = A CellTox Green Cytotoxicity Assay to monitor cytotoxicity in HepG2 cells - 40 hour (AID 1224879); also: nearly all actives have a fitted effect of over 40% in size
Summary of the method: as §3

[8] = qHTS RealTime-Glo MT Cell Viability Assay in HEK293 cells - 0 hour (AID 1224880); also: top concentration of the series differs between compounds; nearly all actives have a fitted effect of over 45% in size
Summary of the method: as §1

[9] = A CellTox Green Cytotoxicity Assay to monitor cytotoxicity in HEK293 cells - 32 hour (AID 1224881); also: nearly all actives have a fitted effect of over 40% in size
Summary of the method: as §2

[10] = A CellTox Green Cytotoxicity Assay to monitor cytotoxicity in HepG2 cells - 0 hour (AID 1224882); also: nearly all actives have a fitted effect of over 35% in size
Summary of the method: as §3

[11] = A CellTox Green Cytotoxicity Assay to monitor cytotoxicity in HepG2 cells - 32 hour (AID 1224883); also: nearly all actives have a fitted effect of over 50% in size
Summary of the method: as §3

[12] = A CellTox Green Cytotoxicity Assay to monitor cytotoxicity in HEK293 cells - 8 hour (AID 1224884); also: nearly all actives have a fitted effect of over 35% in size
Summary of the method: as §2

[13] = qHTS RealTime-Glo MT Cell Viability Assay in HepG2 cells - 16 hour (AID 1224885); also: nearly all actives have a fitted effect of over 50% in size
Summary of the method: as §4

[14] = qHTS RealTime-Glo MT Cell Viability Assay in HEK293 cells - 24 hour (AID 1224886); also: top concentration of the series differs between compounds; nearly all actives have a fitted effect of over 50% in size
Summary of the method: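 Tox21 10K qHTS, HEK293, 600 cells/well, RealTime-Glo reagent co-dispensed with cells; 5 h preincubation, compound by pintool, 37 C, luminescence at 0–40 h.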

[15] = qHTS RealTime-Glo MT Cell Viability Assay in HEK293 cells - 8 hour (AID 1224887)
Summary of the method: as §1

[16] = A CellTox Green Cytotoxicity Assay to monitor cytotoxicity in HEK293 cells - 16 hour (AID 1224888); also: nearly all actives have a fitted effect of over 35% in size
Summary of the method: as §2

[17] = qHTS RealTime-Glo MT Cell Viability Assay in HepG2 cells - 0 hour (AID 1224889); also: nearly all actives have a fitted effect of over 50% in size
Summary of the method: as §4

[18] = A CellTox Green Cytotoxicity Assay to monitor cytotoxicity in HepG2 cells - 8 hour (AID 1224890); also: nearly all actives have a fitted effect of over 45% in size
Summary of the method: as §3

[19] = qHTS assay to identify small molecule antagonists of the estrogen receptor alpha (ER-alpha) signaling pathway using the BG1 cell line in the presence of 0.1 nM 17-beta-estradiol - cell viability counter screen (AID 1259241); also: nearly all actives have a fitted effect of over 40% in size
Summary of the method: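 Estradiol-stimulated (0.1 nM) VM7Luc4E2 cells exposed to compounds 22 hr; viability measured by fluorescence of cleaved CellTiter-Fluor substrate after 30 min.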

[20] = qHTS assay to identify small molecule antagonists of the androgen receptor (AR) signaling pathway using the MDA cell line in the presence of 0.5 nM R1881 - cell viability counter screen (AID 1259242); also: nearly all actives have a fitted effect of over 45% in size
Summary of the method: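 Steps: plate MDA-kb2 cells, rest 5 hr at 37C without CO2; pin in compounds in DMSO; add R1881 to 0.5 nM final; incubate 16 hr; add CellTiter-Fluor, 30 min; read fluorescence.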
% is scaled to controls: 0 for no effect and ±100 for the full control effect.

CCOC(OCC)C(=O)c1ccccc1
inactive: Potency [1] | max response [2] 0.351% | Potency [3] | Potency [4] | Potency [5] | Potency [6] | Potency [7] | Potency [8] | Potency [9] | Potency [10] | Potency [11] | Potency [12] | Potency [13] | Potency [14] | Potency [15] | Potency [16] | Potency [17] | Potency [18] | Potency [19] | Potency [20]

CC(=O)C=O
inactive: Potency [1] | max response [2] 3.76% | Potency [3] | Potency [4] | Potency [5] | Potency [6] | Potency [7] | Potency [8] | Potency [9] | Potency [10] | Potency [11] | Potency [12] | Potency [13] | Potency [14] | Potency [15] | Potency [16] | Potency [17] | Potency [18] | Potency [19] | Potency [20]

OCCC(O)CO (stereo not given)
inactive: Potency [1] | max response [2] 15.6% | Potency [3] | Potency [4] | Potency [5] | Potency [6] | Potency [7] | Potency [8] | Potency [9] | Potency [10] | Potency [11] | Potency [12] | Potency [13] | Potency [14] | Potency [15] | Potency [16] | Potency [17] | Potency [18] | Potency [19] | Potency [20]

[O]=[Zr]
inactive: Potency [1] | max response [2] 1.9% | Potency [3] | Potency [4] | Potency [5] | Potency [6] | Potency [7] | Potency [8] | Potency [9] | Potency [10] | Potency [11] | Potency [12] | Potency [13] | Potency [14] | Potency [15] | Potency [16] | Potency [17] | Potency [18] | Potency [19] | Potency [20]

O=c1cccc[nH]1
inactive: Potency [1] | max response [2] 12.2% | Potency [3] | Potency [4] | Potency [5] | Potency [6] | Potency [7] | Potency [8] | Potency [9] | Potency [10] | Potency [11] | Potency [12] | Potency [13] | Potency [14] | Potency [15] | Potency [16] | Potency [17] | Potency [18] | Potency [19] | Potency [20]

CCOCOCC
inactive: Potency [1] | max response [2] 5.75% | Potency [3] | Potency [4] | Potency [5] | Potency [6] | Potency [7] | Potency [8] | Potency [9] | Potency [10] | Potency [11] | Potency [12] | Potency [13] | Potency [14] | Potency [15] | Potency [16] | Potency [17] | Potency [18] | Potency [19] | Potency [20]
